# Results filed as inconclusive are left out. A number with no mark means an inactive call. Calls follow the shape of the dose curve; as a rule, active = well fitted cell-killing curve with a large enough effect; inconclusive = small, poorly fitted or top-dose-only effect, or effect the other way; inactive = flat fitted curve, though single readings scatter.
# Test system: CASKI
# Test: Primary qHTS to identify gynecologic anti-cancer compounds using libraries of approved drugs and bioactive compounds (AID 1345084); also: nearly all actives have a fitted effect of over 55% in size
# Settings: Gynecologic cancer cell panel viability, ATPlite luminescence, 48 h; series mostly up to 57.5 µM; activity change, negative = cytotoxicity: at the top concentration
# Summary of the method: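 ATP-based viability (ATPlite), 1,000 cells/well, 16 h pre-incubation, 48 h compound at 37 C, 5% CO2, 15 min RT before read.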
# % is scaled to controls: 0 for no effect and ±100 for the full control effect.
row,Structure (SMILES),"activity change, negative = cytotoxicity"
1,CC(C)=C[C@@H]1[C@@H](C(=O)OCc2coc(Cc3ccccc3)c2)C1(C)C,-6.09%
2,CCN(CC)C(C)C(=O)c1ccccc1 (configuration not stated),-8.98%
3,Nc1ccc(Cl)cc1C(=O)c1ccccc1F,0.586%
4,COc1ccc(C(=O)N2CCCC2=O)cc1,-7.54%
5,CC(C)C(Br)C(=O)NC(N)=O (configuration not stated),3.2%
6,C#C[C@]1(O)CC[C@H]2[C@@H]3CCC4=CC(=O)CCC4=C3C=C[C@@]21CC,-0.189%
7,CC(CC(C(N)=O)(c1ccccc1)c1ccccc1)N(C)C (configuration not stated),-2.34%
8,C#C[C@]1(O)C=C[C@H]2[C@@H]3CCC4=CC(=O)CC[C@@H]4[C@H]3CC[C@@]21CC,-1.44%
9,C[C@@H]1CC[C@H]2[C@@H](C)C(=O)O[C@@H]3O[C@@]4(C)CC[C@@H]1[C@]32OO4,9.61%
10,CNC(C)Cc1ccccc1OC (configuration not stated),-1.8%
11,CC(Cc1ccccc1)NCc1ccccc1Cl (configuration not stated),-11.4%
12,Nc1ccccc1C(=O)OCC(O)CO (configuration not stated),-0.535%
13,CC(C)NCC(O)c1ccc(N)c(C#N)c1 (configuration not stated),4.65%
14,Sc1ccccc1Cl,6.33%
15,CCN(CC)CCOC(=O)C(C)(c1ccccc1)c1ccccc1,3.97%
16,COc1ccc2[nH]cc(CCN(C(C)C)C(C)C)c2c1,-7.94% [at 116 µM]
17,COc1cc(CC#N)cc(OC)c1OC,16.6%
18,O=C(CBr)Nc1ccc(Cl)cc1C(=O)c1ccccc1F,8.48%
19,COP(=S)(OC)Oc1ccc(S(N)(=O)=O)cc1,9.83%
20,C[N+](C)(C)CCOC(=O)C(O)(c1ccccc1)c1ccccc1,-9.68%
21,ClCCCN1CCN(c2cccc(Cl)c2)CC1,0.105%
22,CCc1ccc(C2CCNCC2)cc1,8.33%

# Source: PubChem BioAssay (NCATS)
